Data as given in PubChem BioAssay AID463173 (ICCB-Longwood Screening Facility, Harvard Medical School, 2010).
Hit rate of the full screen: of about 52,000 compounds, about 1,700 (3.3%) were called active. The sample holds actives, similar compounds and a random draw of the others, so the mix is not that of the screen. Values without a mark were called inactive. Cut-off read from the data, not from the text of the source: active = survival mostly below about 52% (no sharp cut-off); inactive = mostly above about 56%.

Tested on: Wild type
Assay: growth inhibition of S. aureus wild type versus tarO mutant, primary screen, teichoic acid synthesis inhibitors, RN4220, OD600 (AID 463173)
Details: S. aureus RN4220 wild type/DeltatarO growth, OD600, 18 h, hits give low values, screened at 18.75 µg/mL (by protocol)

Row | SMILES | survival
1 | CCOc1ccc(S(=O)(=O)N(CC(=O)NCc2ccccc2OC)c2ccccc2)cc1 | 58%
2 | CCOc1ccc(-c2nonc2NC(=O)c2oc3c(C)c(C)ccc3c2C)cc1OCC | 82%
3 | CCOC(=O)c1cccc(NS(=O)(=O)c2c(C)nc3sc(C)cn3c2=O)c1 | 81%
4 | CN(C)CCNC(=O)Cc1ccc(NC(=O)N2CCCCc3ccccc32)cc1 | 75%
5 | Cc1cccc(Cc2c(C)nc3nc(SCc4ccccc4F)nn3c2C)c1 | 91%
6 | Cc1ccc(N2CCN(c3cc(C)nc4c(-c5ccc(Cl)cc5)c(C)nn34)CC2C)cc1 (stereo unspecified) | 14% (active)
7 | Cc1ccc(C(=O)CC2(O)C(=O)N(CCc3ccccc3)c3ccc(Cl)cc32)cc1 (stereo unspecified) | 3% (active)
8 | Cc1cccc(NC(=O)N2CCN(C(=O)c3nsc4ccccc34)CC2)c1C | 72%
9 | Cc1ccc(NS(=O)(=O)c2c(C(=O)N3CCC(C)CC3)c(C)n(C)c2C)cc1Cl | 131%
10 | COc1ccc(-c2cc(OC(=O)c3cccc(Cl)c3)c3c(C)oc(C)c3c(=O)c2)cc1OC | 76%
11 | COc1cccc(-c2ccc(-c3noc(-c4ccccc4Br)n3)c(OC)n2)c1 | 37%
12 | Cc1ccc(S(=O)(=O)C2(C(=O)Nc3ccc(C(C)C)cc3)CC2)cc1 | 64%
13 | CCOc1ccccc1CNC(=O)CCn1ccc2cc(S(=O)(=O)N3CCC(C)CC3)ccc21 | 69%
14 | COc1ccc(NC(=O)CN(c2ccc(C)cc2)S(=O)(=O)c2cccs2)cc1 | 84%
15 | CCC1CCCCN1CCCNC(=O)c1[nH]c2ccccc2c1Sc1ccc(Cl)cc1 (stereo unspecified) | -1% (active)
16 | CCc1ccc(C2c3c(-c4cc(C)ccc4O)n[nH]c3C(=O)N2Cc2cccnc2)cc1 (stereo unspecified) | 74%
17 | CCN(C(=O)CCS(=O)(=O)c1ccc2c(c1)oc(=O)n2C)c1ccc(OC)cc1 | 70%
18 | COc1ccc(Nc2c(-c3ccco3)nc3cccc(C)n23)cc1 | 97%
19 | CCc1nc2ccccc2n1CC(C)C(=O)O (stereo unspecified) | 108%

Row | SMILES | survival
20 | CN(C)CCn1c2c(c(SCC(=O)Nc3ccc(F)cc3F)nc1=O)CCC2 | 83%
21 | O=C(CSc1nc2c([nH]c3ccccc32)c(=O)n1-c1ccccc1)N1CCCCCC1 | 78%
22 | CCc1ccc(NC(=O)Cn2c(=O)n(CCCCC(=O)NCc3ccccc3Cl)c(=O)c3ccccc32)cc1 | 90%
23 | CCCc1cc(=O)[nH]c2nnc(SC(C)CC)n12 (stereo unspecified) | 80%
24 | COc1ccccc1N1CCN(C(=O)Cc2c(C(=O)O)c(C)cn2C)CC1 | -6% (active)
25 | CCOCCc1nn2c(=O)cc(COC(=O)c3ccc(NC(=O)c4ccc(F)cc4)cc3)nc2s1 | 0% (active)
26 | COCCCNC(=O)CSc1nc2c(sc3ccccc32)c(=O)n1CCc1ccc(OC)c(OC)c1 | -6% (active)
27 | Cc1ccc(CNC(=O)CSc2n[nH]c(-c3ccc(F)cc3)n2)cc1 | 124%
28 | CCc1ccccc1NC(=O)c1noc2c1CC(C(C)(C)C)CC2 (stereo unspecified) | -11% (active)
29 | COc1cccc(NC(=O)CC2C(=O)OCCN2Cc2ccccc2)c1 (stereo unspecified) | 161%
30 | Cc1ccc(-c2nc(C)c(CCNS(=O)(=O)c3ccc(F)c(C(F)(F)F)c3)s2)cc1 | -6% (active)
31 | Cc1ccccc1-c1ncnn1-c1sc2c(c1C#N)CCCCC2 | 65%
32 | Cc1cc[n+](CC(=O)N2CCCCC2)cc1 | 116%
33 | Cc1cn2c(=O)cc(COc3ccc(NC(=O)c4cccc(F)c4)cc3)nc2s1 | 122%
34 | COc1ccccc1Cc1nc2ccccc2nc1SCC(=O)Nc1ccc2c(c1)OCO2 | 45%
35 | Cc1cccc(CN2C(=O)c3ccccc3Sc3ccc(C(=O)NCc4ccco4)cc32)c1 | 75%
36 | CCOCCc1nn2c(=O)cc(COC(=O)CNC(=O)c3cccc(C)c3)nc2s1 | 84%
37 | CN(C)c1ccc(CNC(=O)CCC(=O)N2Cc3ccccc3Oc3ncccc32)cc1 | 77%
38 | Oc1cccc(C(Nc2ccccn2)c2ccc3cccnc3c2O)c1Cl (stereo unspecified) | 76%

Row | SMILES | survival
39 | CCOC(=O)c1ccc(N2C(=O)c3n[nH]c(C)c3C2c2cccc(Br)c2)cc1 (stereo unspecified) | 3% (active)
40 | COc1ccc(-c2noc(CN(C(=O)C(C)Oc3ccc(C)cc3)C(C)C)n2)cc1 (stereo unspecified) | 77%
41 | CCCc1nc2ccccc2n1CC(O)COc1ccccc1 (stereo unspecified) | 103%
42 | COCc1nc2ccccc2n1Cc1cccc(C)c1 | 81%
43 | CCc1ccccc1NC(=O)CN1CCC(NC(=O)NC2CCCCC2)CC1 | 102%
44 | CCOC(=O)c1cccc2c1N[C@@H](c1ccc(F)cc1)[C@H]1CC=C[C@@H]21 | 12% (active)
45 | CCOc1ccc(Nc2ncnc3c2cnn3-c2ccc(F)cc2)cc1 | 60%
46 | CCOC(=O)C1CCC(CN(Cc2cccc(Br)c2)S(=O)(=O)c2ccc(Cl)cc2)CC1 (stereo unspecified) | 90%
47 | CC(C)OCCCn1c(=O)c2ccccc2n2c(-c3ccccc3F)nnc12 | 88%
48 | CCOC(=O)c1c(S(=O)(=O)N2CCC(C(=O)Nc3ncccc3C)CC2)c(C)n(C)c1C | 72%
49 | COCCn1c(C)cc(O)c(C(c2ccc(Cl)cc2)N2CCN(c3ccccc3)CC2)c1=O (stereo unspecified) | 65%
50 | O=C(CCSCc1cccc(Cl)c1)NCc1ccc(F)cc1Cl | 66%
51 | Cc1ccccc1Cn1cnc2nc3c(cc2c1=O)CC(C)CC3 (stereo unspecified) | 0% (active)
52 | CCOC(=O)c1cc(-c2ccccc2)n(-c2cccc(C(=O)Nc3cccc(F)c3)c2)c1C | 131%
53 | COc1ccccc1C(=O)NCCSc1c(C)[nH]c2ccccc12 | 52%
54 | Cc1ccccc1-c1nc(NC(=O)CSc2ncnc3sc4c(c23)CCCC4)ns1 | 88%
55 | O=C(CCn1cnc2ccccc2c1=O)NCc1ccccc1Cl | 98%
56 | CCOc1ccccc1NC(=O)Cn1nc2c3cc(F)ccc3n(Cc3cccc(C)c3)cc-2c1=O | 81%
